Several values for one entry are separate records, joined by “and”; a condition that tells them apart may be missing. Equal values may be shown once. Results filed as inconclusive are left out. Activity calls are given as the source filed them. Unless noted, the call rests on the fitted dose curve; in most records, active means well fitted curve in the direction sought with a large enough effect; inconclusive means small, poorly fitted or top-dose-only effect, or another doubt; inactive means no such curve, though single readings can be large; an effect the other way counts as inactive or inconclusive.

Assay [1] has as its target Alpha-galactosidase A (Homo sapiens) (UniProt P06280). As to the kind of experiment: Counterscreen for Glucocerebrosidase Inhibitors: qHTS Assay for Human alpha-Galactosidase at pH 4.5 (AID 992). Further: 0% is about no effect. The gist of the method: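 Enzyme at 2 nM final was combined with compound (0.7 nM to 77 uM) and 80 uM 4-methylumbelliferyl alpha-D-galactopyranoside in 50 mM citric acid, 0.005% Tween-20, pH 4.5. After 20 min at room temperature, fluorescence was read (Ex 365/Em 440 nm); AC50 came from Hill fits.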

For assay [2], the target named is alpha-glucosidase (Oryza sativa, rice) (UniProt Q653V4). The assay is described as follows: Counterscreen for Glucocerebrosidase Inhibitors: qHTS Assay for Rice alpha-Glucosidase at pH 5.0 (AID 997).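 Further: 0% = full activity with enzyme and -100% = basal without enzyme.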 The gist of the method:
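Rice alpha-glucosidase (4 nM final) with 400 uM 4-methylumbelliferyl-alpha-D-glucopyranoside in citrate buffer pH 5.0, 20 min at room temperature, stopped at pH 10; fluorescence 365/440 nm, compounds 0.7 nM–77 uM, AC50 from Hill fits.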

The nature of assay [3]: qHTS Assay for Lipid Storage Modulators (AID 1519; calls by dose curve; on activity change, negative = inhibition: on the % scale 0 is the no-effect control and ±100 the full control effect). Conditions: Drosophila S3 cells, BODIPY lipid droplet/cell ratio, laser cytometry, cells loaded with oleic acid. The method in brief:
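Cells seeded at 5,000 per well were treated with compounds over a concentration series and loaded with oleic acid (400 uM, as added). Lipid droplet fluorescence (488 nm excitation, 500-530 nm channel) was read by laser-scanning cytometry and normalized to 20 uM Triacsin C.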

For assay [4], the target named is DNA repair nuclease/redox regulator APEX1 (Homo sapiens) (UniProt P27695). The assay is described as follows: qHTS Validation Assay for Inhibitors of the Human Apurinic/apyrimidinic Endonuclease 1 (APE1) (AID 1705;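 further: TAMRA fluorescence gain over two minutes as APE1 cuts a quenched THF abasic duplex; on the % scale 0 is the no-effect control and ±100 the full control effect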). The method in brief: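 Read-out: TAMRA fluorescence (525 nm ex, 598 nm em) from cleavage of a quenched THF abasic-site duplex, 50 nM final; activity taken as intensity change between third and first of three reads 60 s apart.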

Assay [5] in a line: Counterscreen for APE1 Inhibitors: Fluorescent Dye Displacement Validation Assay (AID 1707).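 Further: plate controls were ThO with dsDNA and no compound for no effect and ThO without dsDNA for full effect.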 The gist of the method: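 Thiazole Orange displacement from dsDNA: 250 nM ThO with 50 nM TAMRA-labelled abasic-site (tetrahydrofuran) duplex in 50 mM Tris-HCl pH7.5, 50mM NaCl, 2 mM MgCl2, 0.01% Tween-20. Loss of endpoint fluorescence (ex 480 nm, em 540 nm) flags DNA binders.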
A short description of assay [6]: Cell Viability - LYMP2-018 (AID 985).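 Further: compound exposure lasted 24 hr at 37 °C; plate controls were DMSO only for no effect and tetraoctylammonium bromide at 92 µM for full effect; nearly all actives have a fitted effect of over 50% in size.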 The gist of the method:
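Acute cytotoxicity is scored as a concentration-dependent drop in intracellular ATP after 24 hr exposure of the lymphoblastoid line in complete culture medium, measured by luciferase luminescence. Potency is expressed as AC50 from Hill modelling.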

Assay [7] is described as follows: Cell Viability - LYMP2-020 (AID 986).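 Further: cells exposed to compound for 24 h at 37 °C; plate controls were DMSO only for no effect and tetraoctylammonium bromide at 92 µM for full effect; nearly all actives have a fitted effect of over 55% in size.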 The method in brief: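 Acute cytotoxicity in a human lymphoblastoid line is scored as a concentration-dependent fall in cellular ATP after 24 hr at 37 C in complete medium. The positive control is tetraoctylammonium bromide, and potency is given as Hill-fit AC50.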
The nature of assay [8]: Cell Viability - LYMP2-022 (AID 987).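 Further: 0% = DMSO alone and full effect = tetraoctylammonium bromide at 92 µM; nearly all actives have a fitted effect of over 55% in size.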 The method in brief: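 Acute toxicity in a human lymphoblastoid line is scored as decreased intracellular ATP after 24 hr compound treatment at 37 C. ATP is measured by CellTiter-Glo luminescence; curves are fitted with the Hill equation to give AC50.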
The nature of assay [9]: Cell Viability - LYMP2-026 (AID 989).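 Further: cells exposed to compound for 24 h at 37 °C; on the % scale 0 is the no-effect control and ±100 the full control effect; nearly all actives have a fitted effect of over 50% in size.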 The gist of the method:
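Concentration-dependent loss of intracellular ATP in human lymphoblastoid cells after 24 hr at 37 C, quantified by luciferase luminescence. AC50 derived from standard Hill equation.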

A short description of assay [10]: Cell Viability - LYMP1-002 - Assay at 40 hr (AID 994).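 Further: 0% = DMSO only and full inhibition = 92 µM tetraoctylammonium bromide; nearly all actives have a fitted effect of over 60% in size.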 The gist of the method:
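Viability in the human lymphoblastoid line was measured as intracellular ATP via CellTiter-Glo after 40 hr compound exposure. Tetraoctylammonium bromide served as positive control.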

Assay [11] is described as follows: qHTS for differential inhibitors of proliferation of Plasmodium falciparum line 7G8 (AID 1815).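 Further: parasite growth measured after three days of incubation.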 Further: potency means the concentration at half of the fitted maximal effect.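 On activity change, negative = inhibition: plate controls were vehicle wells for no effect and reference inhibitor wells for full effect.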
Assay [12] can be described thus: qHTS for differential inhibitors of proliferation of Plasmodium falciparum line GB4 (AID 1816).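 Further: parasite growth measured after 72 h incubation.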 Further: potency means the concentration at half of the fitted maximal effect.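 On activity change, negative = inhibition: 0% = vehicle DMSO and -100% = reference inhibitor.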 Conditions: Potency: Plasmodium falciparum GB4 proliferation inhibition.
A short description of assay [13]: qHTS for differential inhibitors of proliferation of Plasmodium falciparum line 3D7 (AID 1876). Further: potency means the concentration at half of the fitted maximal effect.
Assay [14] in a line: qHTS for differential inhibitors of proliferation of Plasmodium falciparum line D10 (AID 1877).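 Further: parasites grown with compound for 72 h before DNA staining.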 Further: potency means the concentration at half of the fitted maximal effect.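 On activity change, negative = inhibition: plate controls were vehicle wells for no effect and reference inhibitor wells for full effect.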
The nature of assay [15]: qHTS for differential inhibitors of proliferation of Plasmodium falciparum line Dd2 (AID 1882). Further: nearly all actives have a fitted effect of over 65% in size. Further: potency means the concentration at half of the fitted maximal effect.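 On activity change, negative = inhibition: compound exposure of 72 h on infected erythrocytes; plate controls were DMSO vehicle for no effect and 0.29 µM artemisinin for full effect.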 The settings on record: Potency: Plasmodium falciparum Dd2 proliferation inhibition. The method in brief: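 SYBR Green I DNA fluorescence read-out, ex 485/em 535 nm. Signals were normalized to 0.29 uM artemisinin and DMSO wells, then corrected using vehicle-only plates flanking each stack. Parasite growth ran 72 h in erythrocytes before lysis.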

A short description of assay [16]: qHTS for differential inhibitors of proliferation of Plasmodium falciparum line W2 (AID 1883).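 Further: parasites grown with compound for 72 h before lysis and staining.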 Further: potency means the concentration at half of the fitted maximal effect.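 On activity change, negative = inhibition: 0% = vehicle wells and -100% = control inhibitor wells.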 Conditions: Potency: Plasmodium falciparum W2 proliferation inhibition.
Assay [17] is described as follows: qHTS for differential inhibitors of proliferation of Plasmodium falciparum line HB3 (AID 1886).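 Further: parasites grown with compound for 72 h before SYBR Green readout.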 Further: potency means the concentration at half of the fitted maximal effect.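 On activity change, negative = inhibition: plate controls were vehicle for no effect and reference inhibitor for full effect.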 The settings on record: Potency: Plasmodium falciparum HB3 proliferation inhibition.
Assay [18] addresses Endonuclease 4 (Escherichia coli (strain K12)) (UniProt P0A6C1). The assay is described as follows: Counterscreen for APE1 Inhibitors: qHTS Validation Assay for Inhibitors of Endonuclease IV (AID 1708). Further: on the % scale 0 is the no-effect control and ±100 the full control effect. The gist of the method:
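Enzymatic AP-site incision assay using a double-stranded THF substrate labelled with TAMRA and BHQ-2; released fluorescence signals activity. Enzyme 2 nM, substrate 50 nM, 15 min compound preincubation.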

The mark [19] stands for this setting: measured here: cell count channel max response.
Where [20] appears, read: measured here: lipid channel max response.

Chain of DNA repair nuclease/redox regulator APEX1 (Homo sapiens) (P27695 whole entry, looked up): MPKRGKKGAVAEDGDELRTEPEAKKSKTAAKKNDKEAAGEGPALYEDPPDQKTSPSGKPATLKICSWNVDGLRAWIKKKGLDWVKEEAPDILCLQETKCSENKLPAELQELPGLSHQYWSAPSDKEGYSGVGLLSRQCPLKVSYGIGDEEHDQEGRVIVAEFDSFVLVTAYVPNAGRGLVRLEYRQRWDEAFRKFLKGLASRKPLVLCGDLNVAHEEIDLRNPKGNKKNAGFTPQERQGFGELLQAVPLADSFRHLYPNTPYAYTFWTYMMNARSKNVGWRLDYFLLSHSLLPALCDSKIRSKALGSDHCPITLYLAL
Chain of Alpha-galactosidase A (Homo sapiens) (P06280 whole entry, looked up): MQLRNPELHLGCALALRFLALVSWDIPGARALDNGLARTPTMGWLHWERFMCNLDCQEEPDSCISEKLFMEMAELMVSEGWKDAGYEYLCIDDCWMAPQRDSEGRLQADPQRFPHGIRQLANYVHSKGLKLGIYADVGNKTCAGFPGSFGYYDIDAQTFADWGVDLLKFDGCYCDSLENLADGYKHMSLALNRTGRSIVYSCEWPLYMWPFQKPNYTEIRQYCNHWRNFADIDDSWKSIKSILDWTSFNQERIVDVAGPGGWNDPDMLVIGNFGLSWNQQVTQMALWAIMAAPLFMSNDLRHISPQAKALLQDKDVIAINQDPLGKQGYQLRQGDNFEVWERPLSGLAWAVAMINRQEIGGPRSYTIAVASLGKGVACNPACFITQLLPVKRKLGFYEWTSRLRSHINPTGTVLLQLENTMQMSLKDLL

`CC(C)NCC(O)COc1cccc2[nH]ccc12` (stereo not given): the compound was classed as inactive in assay [1], in assay [2], in [4] and in assay [5]. In addition, the activity change, negative = inhibition in assay [3] (at 57.5 µM (top of the series)) was 10.5% (inactive). Moreover, the max response in [3] (setting [19]) is -0.51%; in assay [3] (setting [20]), 13.4%.

For `O=C(O)c1cc(O)c2c(c1)C(=O)c1cccc(O)c1C2=O`, the Potency result in assay [6], in [7], in assay [8], in [9] and in assay [10] was “inactive” in each case. Further, in [3] (at 57.5 µM (top of the series)), the activity change, negative = inhibition was 8.11% (inactive). For the same compound, the max response in assay [3] (setting [19]) stood at 13.4%; in assay [3] (setting [20]) it was 21.8%.

Consider `O=C1NC(=O)C(c2ccccc2)(c2ccccc2)N1`, for which the Potency result in [6], in assay [7], in [8], in [9], in [10] and in assay [11] was “inactive” in each case. The Potency entry in assay [12], in assay [13], in assay [14], in [15], in [16] and in [17] was “inactive” each time. Further, the compound was classed as inactive in assay [1], in assay [2], in [4] and in assay [5]. In addition, in [3] (at 57.5 µM (top of the series)), the activity change, negative = inhibition was 7.13% (inactive) and 0.319% (inactive). Also, the max response in [3] (setting [19]) was 12.1% and -15.7%; in [3] (setting [20]) it was 24.5% and -14.7%.

As to `O=C(O)Cc1cccc2ccccc12`, the Potency result in assay [6], in assay [7], in assay [8], in [9] and in assay [10] was “inactive” throughout.

For the compound `CC1(C)CCC2=C(O1)c1ccccc1C(=O)C2=O`, the call in [1], in assay [2], in assay [4], in [5] and in assay [18] was inactive. The Potency in [11] is 3.55 µM (active); in assay [12], 3.98 µM (active); in assay [13], 10 µM (active); in [14], 11.2 µM (active); in assay [15], 12.6 µM (active); in assay [16] it was 7.08 µM (active). The Potency in assay [17] was 12.6 µM (active).

In the case of `CCN(CC)CCNC(=O)c1ccc(N)cc1`, the outcome in assay [1], in [2], in assay [4], in [5] and in [18] was inactive. In addition, the Potency entry in [11], in assay [12], in assay [13], in assay [14], in [15] and in assay [16] was “inactive” each time. Besides, the Potency entry in [17] is “inactive”.

`O=c1[nH]cnc2c1ncn2[C@H]1CC[C@@H](CO)O1`: the Potency entry in assay [6], in assay [7], in assay [8], in assay [9] and in assay [10] was “inactive” each time.

Turning to `CN(C)CCC(c1ccccc1)c1ccccn1` (stereo not given), the Potency result in assay [6], in assay [7], in assay [8], in assay [9], in [10] and in [13] was “inactive” throughout. In addition, the Potency entry in assay [14] and in assay [17] was “inactive” in each case. Also, the activity change, negative = inhibition in [3] (at 57.5 µM (top of the series)) was 5.69% (inactive). Also, the results for the max response in assay [3] (setting [19]) and in assay [3] (setting [20]) were 23.2% and 33.1%, respectively. The compound was called inactive in assay [4], in [5] and in assay [18]. In addition, the Potency was 5.62 µM (active) in assay [12] and 3.55 µM (active) in assay [16].

Take `COC(=O)[C@@H]1[C@H]2C[C@H]3c4[nH]c5ccccc5c4CCN3C[C@@H]2CC[C@@H]1O`: the result in [4], in [5] and in [18] was inactive. For the same compound, the Potency result in assay [15] is “inactive”.

As to `Cc1cccc(C)c1OCC(C)N` (stereo not given), in assay [3] (at 57.5 µM (top of the series)), the activity change, negative = inhibition is 1.76% (inactive) and 1.1% (inactive). The max response in assay [3] (setting [19]) was 8.91% and -0.493%; in assay [3] (setting [20]), 19.3% and 0.0191%. Further, the call in [4], in assay [5] and in assay [18] was inactive. Besides, the values for the Potency in [11], in assay [12] and in [16] were 12.6 µM (active), 12.6 µM (active) and 7.94 µM (active), respectively. Also, the Potency result in [13], in assay [14] and in assay [17] was “inactive” throughout.

For `COCCCCC(=NOCCN)c1ccc(C(F)(F)F)cc1`, the compound was classed as inactive in [1] and in assay [2]. The activity change, negative = inhibition in [3] (at 25.7 µM (top of the series)) is 0.501% (inactive). For the same compound, the max response in assay [3] (setting [19]) was 5.99%; in assay [3] (setting [20]), 5.1%.

For the compound `CCN(CC)C(=O)c1ccc(O)c(OC)c1`, the result in assay [1], in assay [2], in assay [4], in assay [5] and in assay [18] was inactive. Moreover, the activity change, negative = inhibition in assay [3] (at 25.7 µM (top of the series)) is 0.695% (inactive). Moreover, the max response came out at 14.3% in assay [3] (setting [19]) and 14.5% in assay [3] (setting [20]). For the same compound, the Potency entry in [11], in assay [12], in assay [13], in assay [14], in assay [15] and in assay [16] was “inactive” in each case. Further, the Potency entry in assay [17] was “inactive”.

The record behind these values is PubChem BioAssay (NCATS).
